# Source: PubChem BioAssay (National Center for Advancing Translational Sciences (NCATS))
# Shown are actives, neighbours in structure and some others; about 0.77% of the full set was active somewhere.
# Tb PYK inh: blocks Trypanosoma brucei pyruvate kinase; Potency, µM (highest dose often 76.8 µM), inactives show top-dose activity, negative = inhibition, most hits filed as inhibitors; hit rate 0.12% among 410,000; Q57TT1; TbPYK enzyme, Kinase-Glo Plus ATP luminescence, 45 min; also: potency is read from the fitted curve at half-maximal effect; % is scaled to controls: 0 for no effect and ±100 for the full control effect; nearly all actives have a fitted effect of over 50% in size
#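 Screened from lowest to highest concentration, compounds were pinned into TbPYK/substrate mixtures, and ADP (130 uM final) was added. Plates sat at room temperature for 45 min prior to Kinase-Glo Plus detection by luminescence.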
# LmPK inhibitor: LmPK (Leishmania mexicana) enzyme inhibition | Q27686 | purified LmPK, Kinase-Glo ATP luminescence, 1 h | Potency, µM (titrated, usually from 57.5 µM), inactives show top-dose activity change, negative = inhibition, hits mostly inhibitors | hit rate 0.37% among 290,000 | AID 1721; also: potency is read from the fitted curve at half-maximal effect; % is scaled to controls: 0 for no effect and ±100 for the full control effect
# Target sequence (Q27686 whole entry, looked up): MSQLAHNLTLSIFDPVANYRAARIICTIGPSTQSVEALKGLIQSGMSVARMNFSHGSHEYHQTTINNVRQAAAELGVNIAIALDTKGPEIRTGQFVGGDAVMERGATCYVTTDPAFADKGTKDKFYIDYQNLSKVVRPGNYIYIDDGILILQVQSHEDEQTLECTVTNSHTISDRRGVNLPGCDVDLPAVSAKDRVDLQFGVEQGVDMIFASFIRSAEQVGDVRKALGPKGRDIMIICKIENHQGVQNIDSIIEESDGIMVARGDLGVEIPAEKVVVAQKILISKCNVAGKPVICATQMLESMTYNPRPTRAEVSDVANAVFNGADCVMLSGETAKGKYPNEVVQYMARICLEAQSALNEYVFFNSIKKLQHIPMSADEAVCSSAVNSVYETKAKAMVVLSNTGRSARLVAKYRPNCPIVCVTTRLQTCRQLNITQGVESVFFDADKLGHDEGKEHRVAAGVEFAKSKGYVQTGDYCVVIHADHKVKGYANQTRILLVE
#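 Screened at intermediate enzyme activity to detect both inhibitors and activators: LmPK at 0.1 nM, with a 0.5 nM enzyme column as activation reference. PEP 0.5 mM, ADP 0.1 mM; ATP detected by luminescence after 1 h.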
# NS1 inh: inhibitors of influenza NS1 protein function; AID 2326; Potency, µM (doses to about 46.1 µM), for the others: top-dose activity, positive = more growth; hit rate 0.4% among 270,000; calls by dose curve; also: potency is read from the fitted curve at half-maximal effect; actives are rising curves; nearly all actives have a fitted effect of over 50% in size
#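 Read-out: OD600 growth recovery of NS1-expressing budding yeast. Cells grown overnight at 30C in -URA glucose medium, washed, resuspended and diluted 1:100 in 2% galactose assay medium, pH 6.0. Same strain lacking NS1 served as positive control.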
# RE007 growth inh: less growth of the S. pombe RE007 Vpr strain; S. pombe RE007 Vpr strain, BacTiter-Glo ATP luminescence, 24 h; Potency, µM (top dose mostly 92.2 µM), for inactives: at the top dose activity change, negative = less growth, actives largely listed as inhibitors; hit rate 0.21% among 360,000; active = well fitted falling curve with a large enough effect; inconclusive = small, poorly fitted or top-dose-only effect; inactive = no such curve, though single readings can be large or run the other way; also: potency is read from the fitted curve at half-maximal effect; % is scaled to controls: 0 for no effect and ±100 for the full control effect; nearly all actives have a fitted effect of over 50% in size
#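 Fission yeast RE007 carrying one integrated HIV-1 vpr copy, seeded at OD 0.01 in PMG+AL medium with 23 nL pinned compound. Grown 24 h at 30 degrees; viability read by BacTiter-Glo luminescence after 5 min.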
# NS1 inh valid: validation of influenza NS1 protein function inhibitors | shares compounds with NS1 inh | influenza NS1 function cell assay, 15-point titration | activity change, negative = inhibition, % at 32.9 µM | 1,400 tested, under 10 active | AID 492980; calls by dose curve; also: 0% is about no effect
# Flu PR8 replic: reduces influenza A/PR/8/34 replication in MDCK cells. shares compounds with NS1 inh. MDCK infected influenza A/PR/8/34, virus titer TCID50; active compounds read low. virus titer (log TCID50), log10 TCID50 at 5 µM. hit rate 30% among 95; call rule not given here
# * = called active by the depositor; ? = inconclusive; · = not tested or not shown; [ ] = dose if it differs, or a comment. Unless noted, calls follow the shape of the dose curve; as a rule, active = well fitted curve in the direction sought with a large enough effect; inconclusive = small, poorly fitted or top-dose-only effect, or another doubt; inactive = no such curve, though single readings can be large; an effect the other way counts as inactive or inconclusive.
SMILES,Tb PYK inh,LmPK inhibitor,NS1 inh,RE007 growth inh,NS1 inh valid,others
CN(Cc1ccccc1)C(=O)COC(=O)c1ccccc1NS(=O)(=O)c1cccc(N)c1,-3%,7%,22µM*,6%,1,
CC(C)(C)c1ccc(S(=O)(=O)/N=C2\C=C(NS(=O)(=O)c3ccccc3)C(=O)c3ccccc32)cc1,-20%,-2%,10%,-15%,·,
Cc1ccc2c(n1)sc1c(=O)n(-c3cccc(C(F)(F)F)c3)nnc12,0%,·,·,·,·,
COc1ccc(-n2cc(C(=O)Nc3cc([N+](=O)[O-])ccc3OC)c3ccccc3c2=O)cc1,-7%,1%,22µM*,16%,9,
Cc1ccnc(N/C=C/C(=O)c2ccc(Br)cc2)c1,-16%,-3%,-6%,7%,·,
COc1ccc(-n2c(Cc3cccn3C)nnc2SCC(=O)Nc2ccc(F)cc2)cc1,-14%,10%,?,-11%,8,
COc1ccc(C)cc1S(=O)(=O)N1CCN(C(=O)c2ncoc2-c2ccccc2C)CC1,6%,4%,?,-3%,-20,
CCOC(=O)C1=C(c2ccccc2)N=c2s/c(=C\c3ccc(O)cc3)c(=O)n2C1c1cccs1 (stereo unspecified),5%,1%,7.1µM*,-6%,-15,
CC1=C(C(=O)N2CCCCCC2)CC(CC(=O)NC2CCCC2)C(=O)N1Cc1ccc(F)cc1 (stereo unspecified),2%,·,·,-3%,·,
COc1ccc(NC(=O)CSc2nc3ccccc3nc2N2CCCC2)c(OC)c1,-3%,-1%,8%,3%,·,
O=C1NC(=O)C2C3C=CC(C3)C12 (stereo unspecified),-7%,·,·,·,·,
CCOc1ccc(N(C(=O)CC(C)C)S(=O)(=O)c2ccc3c(c2)oc(=O)n3C)cc1,0%,·,·,·,·,
COc1cc(/C=N/N(c2ccccc2)c2ccccc2)ccc1O,1%,-1%,-56%,?,·,
O=C1CNC(=S)N1CCc1ccc(O)c(O)c1,-20%,4%,?,-9%,29,
Cc1ccc(NC(=O)Cn2c(=O)n(Cc3nc(-c4ccccc4)no3)c(=O)c3ccccc32)c(C)c1,1%,·,·,·,·,
CCc1ccccc1OCCCOc1ccc(OC)cc1,-3%,-2%,2.8µM*,-6%,-38,Flu PR8 replic=8
O=C(CSc1nnc(-c2c[nH]c3ccccc23)o1)N1CCCCC1,3%,-1%,-16%,4%,·,
COc1ccc2cc(CN(CC3CCCO3)C(=S)Nc3ccccc3)c(=O)[nH]c2c1 (stereo unspecified),4%,3%,10%,-8%,·,
Cc1cc(-c2n[nH]c(=S)n2/N=C/c2ccc(Cl)c([N+](=O)[O-])c2)n[nH]1,?,-1%,7%,-10%,·,
COc1ccc2c(c1)CCC/C2=N\Nc1nc(C(=O)NN)cs1,2%,4%,8.9µM*,-11%,1,
CC1(C)O[C@@H]2C[C@H]3[C@@H]4CCC5=CC(=O)C=C[C@]5(C)[C@H]4C(O)C[C@]3(C)[C@]2(C(=O)CO)O1 (stereo partly specified),-8%,·,·,·,·,
Cc1nc2cnc(N3CCNCC3)nc2n(C2CC2)c1=O,0%,·,·,·,·,
COc1ccc(CSCCc2n[nH]c(=S)n2-c2ccccc2)cc1C,?,1%,5%,8%,·,
CCCOc1ccc(C(=O)Nc2cc(-c3nn4c(C)nnc4s3)ccc2C)cc1,-6%,10%,4.5µM*,2%,5,
N[C@@H](Cc1c[nH]c2ccccc12)C(=O)O,·,-2%,20%,·,·,
SMILES,Tb PYK inh,LmPK inhibitor,NS1 inh,RE007 growth inh,NS1 inh valid,others
O=C(N/N=C1\CCCc2ccccc21)c1ccccc1Cl,-12%,6%,-3%,-3%,·,
Cc1ccc(-c2csc(NC(=O)c3ccc(S(=O)(=O)N4CCc5ccccc54)cc3)n2)cc1,-2%,6%,7%,-10%,·,
CC(=O)c1ccc(N2CCN(C(=O)c3cc(-c4ccc5c(c4)OCO5)nc4ccccc34)CC2)cc1,5%,3%,13µM*,-6%,3,Flu PR8 replic=8
Oc1ccc2ccccc2c1-c1sc(Nc2ccccc2)n[n+]1-c1ccc(F)cc1,-9%,-1%,?,-19%,-26,
O=C(CC1NCCNC1=O)Nc1ccc(Cl)c(Cl)c1 (stereo unspecified),-1%,2%,0%,1%,·,
CCOC(=O)c1c(NS(=O)(=O)Cc2ccccc2)sc2c1CCCC2,-2%,12%,-4%,-2%,·,
CCOC(=O)c1c(-c2cccs2)csc1N,-18%,1%,-4%,-3%,·,
COCCN1CCn2c(nc3cc(NC(=O)c4ccc(OC)cc4)ccc32)C1,4%,9%,13µM*,0%,13,Flu PR8 replic=8.3
COc1ccc(C2CC(c3ccccc3Cl)Nc3ncnn32)cc1OC (stereo unspecified),1%,2%,4.5µM*,3%,?,
COc1ccc(Cc2c(O)nc(SCC(=O)N3CCOCC3)[nH]c2=O)cc1,1%,-2%,1%,1%,·,
O=C(O)CSc1cnc2ccccc2n1,11%,-1%,16µM*,5%,7,
CC1CCC2(CC1)NC(=O)N(Cc1nc(-c3ccccc3)no1)C2=O (stereo unspecified),-7%,0%,8.9µM*,-5%,-1,Flu PR8 replic=8.5
CCOC(=O)c1ccc(NC(=O)CSc2nnc(CCc3ccc(C)o3)n2-c2ccccc2)cc1,4%,-1%,1.4µM*,4%,-20,Flu PR8 replic=7.7
O=C(/C=C/c1ccc(Cl)c([N+](=O)[O-])c1)Nc1ccc(N2CCCC2)cc1,-12%,0%,?,-4%,18,
Cc1ccc([N+](=O)[O-])cc1N(CC(=O)Nc1ccc(S(=O)(=O)Nc2cccc(C(F)(F)F)c2)cc1)S(C)(=O)=O,5%,1%,16µM*,13%,10,
CCOc1ccccc1CNC(=O)c1cc2c(=O)n(Cc3ccccc3)ccc2nc1C,-8%,·,·,·,·,
O=C(NCc1ccccc1F)C1CCCN(S(=O)(=O)c2ccc(-n3cnnn3)cc2)C1 (stereo unspecified),-5%,2%,7%,-7%,·,
COc1ccc(N(CC(=O)NCCC(C)C)C(=O)c2snc(C(=O)NC3CCCCC3)c2N)c(OC)c1,-4%,2%,13µM*,-18%,5,
COc1ccc2cc(/C=N/NC(=O)c3ccc(CN(c4cccc(Cl)c4Cl)S(C)(=O)=O)cc3)c(Cl)nc2c1,0%,1%,13µM*,-21%,?,
